Out of some 400,000 compounds screened, about 5,500 (1.4%) were called active. A call without a number means that no potency is given here. Roughly 9% stayed inconclusive and do not appear here. The sample holds actives, similar compounds and a random draw of the others, so the mix is not that of the screen. The call rests on the fitted dose curve; in most records, active means well fitted cell-killing curve with a large enough effect; inconclusive means small, poorly fitted or top-dose-only effect, or effect the other way; inactive means flat fitted curve, though single readings scatter.
assay: qHTS assay for MDR1-selective chemotherapeutics: Primary screen using the parental adenocarcinoma cell KB-3-1; details: KB-3-1 viability, CellTiter-Glo ATP luminescence, 72 h; series mostly up to 46.1 µM; further: nearly all actives have a fitted effect of over 60% in size
Summary of the method: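 Here the drug-naive KB-3-1 line serves as comparator for MDR sub-line selectivity; cells received compound titrations, 72 h at 37 °C, then CellTiter-Glo readout.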
Potency means the concentration at half of the fitted maximal effect.

| SMILES | Potency |
| --- | --- |
| Cc1cccc(C(=O)N2CCc3cc(CNC(=O)Cc4ccc(F)cc4)ccc32)c1 | inactive |
| CCc1ccc(OCCCn2c(CCCNC(=O)C3CCCCC3)nc3ccccc32)cc1 | inactive |
| Cc1nn(C(C)C(=O)NCCc2ccccc2)c(=O)c2c1sc1ccccc12 (centres undefined) | inactive |
| COc1ccccc1CCNS(=O)(=O)c1cn(C)nc1C | inactive |
| CCCCCn1c(=O)[nH]c2cc(C(=O)NCCN(C)CCCC)ccc2c1=O | inactive |
| CCc1cccc(-n2nnc(-c3nsc(NC(=O)c4ccc(C)cc4)n3)c2C)c1 | inactive |
| COc1ccc(NC(=O)c2cnc(Nc3ccc(C)c(Cl)c3)c3ccccc23)cc1OC | inactive |
| CCN1/C(=C/c2ccc3ccc(C)cc3[n+]2CC)Sc2ccccc21 | 2.59 µM (active) |
| COc1ccc(Nc2cc(=O)oc3ccccc23)cc1 | 4.11 µM (active) |
| CCN(C(=O)c1ccc(Br)cc1)c1ccccc1 | inactive |
| Cc1c(/C=N\NC(=O)c2cc3ccccc3o2)c2ccccc2n1C | 8.2 µM (active) |
| CN(C(=O)CSc1nc2ccccc2n1Cc1ccccc1C#N)c1ccccc1 | inactive |
| CCOC(=O)c1ccc(N2C(=O)c3n[nH]c(C)c3C2c2ccc(O)c(OC)c2)cc1 (centres undefined) | inactive |
| CCN(C(=O)c1sc2cc(OC)ccc2c1Cl)c1ccccc1 | 20.6 µM (active) |
| O=C1C=C(c2cc(C(F)(F)F)cc(C(F)(F)F)c2)C[C@@H](c2ccc3c(c2)OCO3)C1 | inactive |
| COc1ccc2cc(C3=CC(=O)C[C@H](c4ccc5c(c4)OCO5)C3)ccc2c1 | inactive |
| CSc1nc(N(C)NC(=O)c2cccc(C)c2)c2ccccc2n1 | 0.184 µM (active) |
| COc1cccc(C(=O)NCCS(=O)(=O)NCC2CCCO2)c1 (centres undefined) | inactive |
| Cc1nn(CC(=O)O)c(=O)c2cc3cc(F)ccc3n12 | inactive |
| O=[n+]1c2c(n([O-])c3cc(Br)ccc31)CCC2 | inactive |
| COc1ccc(C)cc1NC(=O)CCS(=O)(=O)c1cccc2nonc12 | inactive |
| Cc1cc(/C=C2/SC(=O)N(CC(=O)OC(C)C)C2=O)c(C)n1C | inactive |
| CCc1ccccc1NC(=O)/C(=C/c1ccccc1)c1ccccc1 | inactive |
| CCc1ccc(NC(=O)CN2CCSc3ccc(S(=O)(=O)N4CCCC4)cc32)cc1 | 16.4 µM (active) |
| COc1cccc(CNC(=O)Cc2csc3nc(-c4ccccc4)cn23)c1 | inactive |
| CN(C(=O)c1cccc(OC2CCN(S(=O)(=O)N(C)C)CC2)c1)C1CCOC1 (centres undefined) | inactive |
| CCn1cc2nc(SCc3cccc(F)c3)n(CCc3ccccc3)c(=O)c2n1 | inactive |
| COc1cc(Cl)c(NC(=O)CC(C)S(=O)(=O)c2cc3c(cc2C)NC(=O)CO3)c(OC)c1 (centres undefined) | inactive |
| Cc1cccc(N2CCN(C(=O)c3ccc4c(c3)CCN4S(=O)(=O)c3ccccc3)CC2)c1C | 23.1 µM (active) |

Source: PubChem BioAssay AID1347075 (National Center for Advancing Translational Sciences (NCATS), 2019)
